Among the data in PubChem BioAssay (NCATS) are Potency values, retold here.

Records with an inconclusive call do not appear. The source made the active and inactive calls. The call rests on the fitted dose curve; in most records, active means well fitted inhibition curve with a large enough effect; inconclusive means small, poorly fitted or top-dose-only effect; inactive means flat fitted curve, though single readings scatter.

What all share (assay): qHTS profiling for inhibitors of Plasmodium falciparum proliferation (AID 504749); further: nearly all actives have a fitted effect of over 60% in size
Holding throughout (settings): P. falciparum in erythrocytes, SYBR Green DNA, 72 h; series mostly up to 28.7 µM

One assay relates to ATS189. The method in brief:
(§1)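 P. falciparum-infected erythrocytes (0.3% parasitemia, 2.5% hematocrit final) were exposed to compounds for 72 h at 37 C in 5% CO2, then lysed with SYBR Green buffer overnight at room temperature; parasite DNA fluorescence was normalized to artemisinin and DMSO controls.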

The subject of the next assay is ATS95. Put shortly: as §1
The test system of another assay is C2A. Put shortly: as §1
In the next assay the test system is CP185. Put shortly:
as §1

Another assay concerns CP191. Put shortly:
as §1

For the next assay, the system named is CP192. Put shortly: as §1
In a further assay the test system is CP194. Put shortly:
as §1

The next assay deals with CP201. Put shortly:
as §1

For another assay, the system named is CP203. The method in brief: as §1
For the next assay, the system named is CP211. The method in brief:
as §1
Potency means the concentration at half of the fitted maximal effect.

For the molecule `CCCCCCC(O)C/C=C/CCCCCCCC(=O)O` (centres undefined), the Potency result with ATS189, in the assay on ATS95, in the assay on C2A, in the assay with CP185, with CP191 and in the assay with CP192 was “inactive” in each case. Moreover, the Potency result in the assay on CP194, in the assay on CP201 and with CP203 was “inactive” each time.
As for `COC(F)(F)C(Cl)Cl`, the Potency entry in the assay on ATS189, with ATS95, in the assay with C2A, in the assay with CP185, in the assay with CP191 and in the assay with CP192 was “inactive” each time. The Potency result in the assay with CP194, with CP201, in the assay with CP203 and in the assay on CP211 was “inactive” in each case.
Consider `CN1C(=O)CN2CCc3ccccc3C2c2cc(Cl)ccc21` (centres undefined), for which the Potency result in the assay with ATS189, in the assay on ATS95, in the assay on C2A, with CP185, in the assay with CP191 and in the assay with CP192 was “inactive” each time. Besides, the Potency result with CP194, in the assay on CP201, with CP203 and with CP211 was “inactive” in each case.
Turning to `Cc1c(C)c2c(c(C)c1O)CC[C@@](C)(CCC[C@H](C)CCC[C@H](C)CCCC(C)C)O2`, the Potency entry with ATS189, in the assay on ATS95, in the assay on C2A, with CP185, in the assay on CP191 and with CP192 was “inactive” in each case. The Potency result in the assay with CP194, in the assay on CP201, in the assay with CP203 and in the assay on CP211 was “inactive” throughout.
On to `O=C(O)CCC(=O)C(=O)O`, for which the Potency result in the assay on ATS189, with ATS95, in the assay on C2A, in the assay with CP185, in the assay on CP191 and in the assay with CP192 was “inactive” each time. The Potency entry in the assay on CP194, with CP201, in the assay on CP203 and with CP211 was “inactive” throughout.
Regarding `CCCCCCCCCCCC[n+]1ccc2ccccc2c1`, the Potency with ATS189 was 1000 nM (active); in the assay with ATS95, 2000 nM (active); in the assay on C2A, 708 nM (active); in the assay on CP185, 562 nM (active); with CP191, 562 nM (active); with CP192, 601 nM (active). In addition, the Potency is 1200 nM (active) with CP194, 1690 nM (active) with CP201, 849 nM (active) in the assay on CP203 and 675 nM (active) with CP211.
Take `Nc1c(N=Nc2ccc(-c3ccc(N=Nc4cc(S(=O)(=O)O)c5ccccc5c4N)cc3)cc2)cc(S(=O)(=O)O)c2ccccc12`: the Potency entry in the assay on ATS189, with ATS95, in the assay with C2A, in the assay with CP185, in the assay on CP191 and in the assay with CP192 was “inactive” throughout. Also, the Potency result with CP194, in the assay on CP201, with CP203 and in the assay on CP211 was “inactive” each time.
Take `C[C@]12CCC(=O)C=C1CC[C@@H]1[C@@H]2[C@@H](O)C[C@@]2(C)[C@H]1CC[C@]2(O)C(=O)COP(=O)(O)O`: the Potency result in the assay with ATS189, with ATS95, in the assay on C2A, in the assay with CP185, in the assay with CP191 and with CP192 was “inactive” each time. Further, the Potency entry with CP194, with CP201, in the assay on CP203 and in the assay on CP211 was “inactive” each time.
As to `Nc1ncnc2c1ncn2[C@@H]1O[C@H](COP(=O)(O)OP(=O)(O)OP(=O)(O)O)[C@@H](O)[C@H]1O`, the Potency result in the assay with ATS189, in the assay with ATS95, in the assay with C2A, in the assay with CP185, with CP191 and in the assay with CP192 was “inactive” each time. The Potency entry in the assay with CP194, with CP201, with CP203 and in the assay on CP211 was “inactive” each time.
For the molecule `CCC(=O)NCCC1CCc2ccc3c(c21)CCO3` (centres undefined), the Potency entry in the assay with ATS189, in the assay on ATS95, in the assay with C2A, in the assay with CP185, in the assay with CP191 and in the assay with CP192 was “inactive” in each case. For the same molecule, the Potency result in the assay with CP194, in the assay on CP201, in the assay with CP203 and in the assay with CP211 was “inactive” each time.
Take `C[C@@H]1CCC2[C@@H](C)[C@@H](O)O[C@@H]3O[C@@]4(C)CC[C@@H]1[C@@]23OO4` (some centres undefined): the Potency is 2.2 nM (active) in the assay on ATS189; 2.2 nM (active) in the assay with ATS95; 2.2 nM (active) in the assay on C2A; 2.5 nM (active) in the assay with CP185; 3.2 nM (active) in the assay with CP191; 4.3 nM (active) in the assay with CP192. Further, the Potency in the assay on CP194 was 6 nM (active); in the assay on CP201, 10.7 nM (active); with CP203, 3.4 nM (active); in the assay on CP211 it was 5.4 nM (active).
For `Cc1c(C)c2c(c(C)c1O)CC[C@@](C)(CCC[C@@H](C)CCC[C@@H](C)CCCC(C)C)O2`, the Potency entry in the assay with ATS189, in the assay with ATS95, in the assay on C2A, in the assay with CP185, with CP191 and with CP192 was “inactive” throughout. Further, the Potency result in the assay on CP194, with CP201, with CP203 and in the assay on CP211 was “inactive” in each case.
As for `CC(=O)Oc1c(C)cc(OCC(O)CNC(C)C)c(C)c1C` (centres undefined), the Potency result with ATS189, in the assay on ATS95, with C2A, in the assay with CP185, in the assay with CP191 and in the assay with CP192 was “inactive” each time. The Potency entry with CP194, in the assay with CP201, in the assay on CP203 and in the assay on CP211 was “inactive” throughout.
In the case of `CCCCC(C)(O)C/C=C/[C@H]1[C@H](O)CC(=O)[C@@H]1CCCCCCC(=O)OC` (some centres undefined), the Potency result in the assay on ATS189, in the assay with ATS95, with C2A, in the assay on CP185, in the assay with CP191 and with CP192 was “inactive” each time. Also, the Potency result with CP194, in the assay with CP201, in the assay on CP203 and with CP211 was “inactive” each time.
Take `CC(NNC(=O)c1ccccc1)c1ccccc1` (centres undefined): the Potency entry in the assay on ATS189, in the assay on ATS95, in the assay with C2A, in the assay with CP185, with CP191 and with CP192 was “inactive” throughout. Also, the Potency entry with CP194, in the assay with CP201, with CP203 and with CP211 was “inactive” each time.
As for `CC(C(=O)O)c1ccc(N2Cc3ccccc3C2=O)cc1` (centres undefined), the Potency result in the assay with ATS189, with ATS95, in the assay with C2A, with CP185, with CP191 and in the assay on CP192 was “inactive” in each case. The Potency result in the assay on CP194, in the assay on CP201, in the assay on CP203 and in the assay with CP211 was “inactive” throughout.
Take `C[C@H]1C[C@H]2[C@@H]3CCC4=CC(=O)C=C[C@]4(C)[C@@]3(F)[C@@H](O)C[C@]2(C)[C@@]1(O)C(=O)CO`: the Potency result in the assay on ATS189, with ATS95, with C2A, in the assay on CP185, with CP191 and with CP192 was “inactive” throughout. Further, the Potency result in the assay on CP194, in the assay with CP201, in the assay on CP203 and in the assay with CP211 was “inactive” each time.
With `CCCCCCCC/C=C\CCCCCCCC(=O)O`, the Potency entry in the assay with ATS189, with ATS95, with C2A, in the assay with CP185, in the assay on CP191 and in the assay with CP192 was “inactive” each time. Moreover, the Potency entry in the assay on CP194, with CP201, with CP203 and with CP211 was “inactive” throughout.
